Reference: PubChem BioAssay (EPA / NIEHS)
Several values for one entry are separate records, joined by “and”; a condition that tells them apart may be missing. Equal values may be shown once. Where a structure was tested more than once in an assay, its records may differ in their call. Activity calls are given as the source filed them. How the source made its calls: active means hit-call score of the fitted dose curve at least 0.9, where 1 is the maximum; inactive means score below 0.9.

test: ATG_TGFb_CIS: Attagene CIS-FACTORIAL HepG2 Assay for human Transforming Growth Factor (TGF) (AID 2282967); conditions: HepG2 Attagene CIS TGFb reporter, mRNA transcription; actives raise or lower the signal
How it was run: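 Transcript-level reporter readout: HepG2 transfectants, 24 h exposure, RNA to cDNA, reporter-specific PCR, fluorescent primer extension, capillary sizing against ROX standards. Gain- or loss-of-signal relative to DMSO.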

Structure (SMILES)	outcome	AC50
c1ccc2c(c1)CCC2	inactive	
CC(C)(C)c1ccc(O)c(O)c1	inactive	100 µM (active) and 46.6 µM (active) and 42.3 µM (active)
CN(Cc1cnc2nc(N)nc(N)c2n1)c1ccc(C(=O)N[C@@H](CCC(=O)O)C(=O)O)cc1	inactive	
CCCCCCCCCCCC(=O)NCCCN(C)C	inactive	
O=C1c2ccc(O)c(O)c2C(=O)c2c(O)ccc(O)c21	inactive	
Cc1ccc(C(=O)c2ccccc2)cc1	inactive	
Nc1ccc(O)c(C(=O)O)c1	inactive	
CCCCc1oc2ccccc2c1C(=O)c1cc(I)c(OCCN(CC)CC)c(I)c1	inactive	
O=C(O)C(F)(F)OC(F)(F)C(F)(F)OC(F)(F)C(F)(F)OC(F)(F)C(F)(F)C(F)(F)C(F)(F)F	inactive	
CC[N+](CC)(CC)Cc1ccccc1	inactive	
O=C1Cc2ccccc2N1c1c(Cl)cccc1Cl	inactive	
CN(C)c1ccc(C(=C2C=CC(=[N+](C)C)C=C2)c2ccccc2)cc1	inactive	1.85 µM (active)
CCCCC(CC)C(=O)OCCOCCOCCOCCOC(=O)C(CC)CCCC (centres undefined)	inactive	
c1cnc2c(c1)ccc1cccnc12	inactive	
CN(C)CCOC(c1ccccc1)c1ccccc1	inactive	
C[C@]12CC[C@@H]3c4ccc(O)cc4CC[C@H]3[C@@H]1CC[C@@H]2OC(=O)CCC1CCCC1	inactive	
Cc1cc(=O)oc2cc(O)ccc12	inactive	
FC(OC(F)(F)C(F)(F)C(F)(F)F)C(F)(F)F (centres undefined)	inactive	
COCN(COC)c1nc(N(COC)COC)nc(N(COC)COC)n1	inactive	

Structure (SMILES)	outcome	AC50
CC=O	inactive	
CCCCCCCCCCCCCCC	inactive	
Cc1ccccc1C(OCCN(C)C)c1ccccc1 (centres undefined)	inactive	
CC(=O)Nc1ccc(O)cc1	inactive	
CC(C)CCOCCC(C)C	inactive	
CCc1ccccc1O	inactive	
O=P(O)(O)CCC(F)(F)C(F)(F)C(F)(F)C(F)(F)C(F)(F)C(F)(F)F	inactive	
Nc1ccn([C@@H]2O[C@H](CO)[C@@H](O)C2O)c(=O)n1 (some centres undefined)	inactive	
O=C(CCCN1CCC(O)(c2ccc(Cl)cc2)CC1)c1ccc(F)cc1	inactive	
CC1=NN(c2ccccc2)C(=O)C1	inactive	
O=S(=O)(c1ccc(OCc2ccccc2)cc1)c1ccccc1O	inactive	
CC(C)C=O	inactive	
Cc1ccc(S(=O)(=O)O)cc1	inactive	
Cc1cc(Cc2cc(C)cc(C(C)(C)C)c2O)c(O)c(C(C)(C)C)c1		56.6 µM (active)
Cc1ccc(N=Nc2c(O)ccc3ccccc23)c(C)c1	inactive	
O=C1OC(=O)c2cc(-c3ccc4c(c3)C(=O)OC4=O)ccc21	inactive	
O=C1c2ccccc2C(=O)c2c(O)c(O)cc(O)c21	inactive	
CCC(=O)O	inactive	
